Screening data as filed in PubChem.
PLCb3 inh – PLC-beta3 (human) inhibition, primary screen; AID 720704; 370,000 compounds, 0.18% hits; Purified PLC-beta3, fluorogenic substrate, fluorescence; inhibition, % at 12.2 µM; Q01970; in the data active = inhibition above about 11%;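 note: 0% = median of compound wells on plate and 100% = full blocker control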
ADAM17 inh – inhibitors of human ADAM17; recombinant ADAM17, EDANS/DABCYL FRET peptide cleavage; AID 720648; inhibition, % at 6.95 µM; P78536; 370,000 compounds, 0.83% hits;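 active = inhibition above the mean of compounds lying between control limits plus 3 SD, set per campaign, cut at about 8.5% in these data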;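 note: 0% = DMSO-only wells as the low control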
PLC-gamma1 inh – inhibitors of human phospholipase C gamma1 | AID 720700 | P19174 | purified PLC-gamma1, fluorogenic substrate, fluorescence | 370,000 compounds, 0.84% hits | inhibition, % at 12.2 µM; in the data active = inhibition above about 9.5%
ADAM10 inh – ADAM10 inhibition, QFRET primary screen | O14672 | recombinant ADAM10, EDANS/DABCYL FRET peptide cleavage, 3 h | inhibition, % at 7 µM | 370,000 compounds, 0.62% hits;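 active = inhibition above a per-campaign cutoff equal to the mean of compounds falling between control-based bounds plus 3 SD, cut at about 20% in these data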;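 note: 0% = DMSO wells while the 100% control is not disclosed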
Target sequence (O14672 214-748 limits assumed): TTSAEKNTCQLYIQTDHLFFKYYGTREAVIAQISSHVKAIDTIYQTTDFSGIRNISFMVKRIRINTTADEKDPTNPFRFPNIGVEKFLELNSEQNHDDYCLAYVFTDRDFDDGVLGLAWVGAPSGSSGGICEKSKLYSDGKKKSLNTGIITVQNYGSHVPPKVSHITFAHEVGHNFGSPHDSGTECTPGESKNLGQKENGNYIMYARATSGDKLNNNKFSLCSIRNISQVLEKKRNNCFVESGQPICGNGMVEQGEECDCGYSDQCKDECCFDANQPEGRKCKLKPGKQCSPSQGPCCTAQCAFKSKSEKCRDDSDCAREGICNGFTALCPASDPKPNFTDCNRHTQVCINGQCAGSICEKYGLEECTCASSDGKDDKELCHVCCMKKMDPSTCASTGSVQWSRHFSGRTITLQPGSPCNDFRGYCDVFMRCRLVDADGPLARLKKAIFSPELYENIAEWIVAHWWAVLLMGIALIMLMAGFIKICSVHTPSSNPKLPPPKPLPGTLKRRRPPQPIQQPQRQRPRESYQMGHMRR
proKLK7 act – activators of human kallikrein-7 zymogen; P49862; purified proKLK7, EDANS-DABCYL substrate fluorescence; 100% is mature enzyme control, 0% vehicle; activation, % at 7 µM; 370,000 compounds, 0.9% hits;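 active = activation above the mean of all tested compounds plus 3 SD, computed per campaign excluding outliers beyond control limits, cut at about 13% in these data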
proKLK7 act conf – confirmation of human kallikrein-7 zymogen activators. shares compounds with proKLK7 act. purified proKLK7, EDANS-DABCYL substrate fluorescence; scaled: vehicle 0, mature enzyme 100. activation, % at 7 µM. 3,200 compounds, 68% hits. AID 686949;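 active = activation, as change over the incubation, above the mean of all tested compounds plus 3 SD, cut at about 13% in these data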
EDANS-DABCYL int – counter-screen for kallikrein-7 activators: EDANS-DABCYL optical interference | shares compounds with proKLK7 act | EDANS-DABCYL substrate fluorescence interference, no enzyme, 4 h; solvent 0%, active enzyme control 100% | 3,200 compounds, 80% hits | activation, % at 7 µM;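 active = activation above the all-compound mean plus 3 SD, ignoring values outside control-based bounds, cut at about 4.8% in these data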;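 note: value is the 4 h activation minus the activation read at time zero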
EDANS interf – optically interferes with EDANS-DABCYL fluorescence, kallikrein-7 activator counter-screen | 250 compounds, 20% hits | EC50, µM | shares compounds with proKLK7 act | EDANS-DABCYL peptide fluorescence interference, no enzyme;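 active = compounds that raise the fluorescence signal in this interference counterscreen, with EC50 at or below 10 µM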;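 note: intact quenched peptide substrate alone read at 355 nm excitation and 520 nm emission; signal is fluorescence gain from T0 to T4 after four hours at room temperature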
Starred values were filed as active, the others as inactive; i = inactive; . = not tested or not shown. A selection: hits, their analogues and other compounds. The true share with any hit is near 2.9%.

SMILES	PLCb3 inh	ADAM17 inh	PLC-gamma1 inh	ADAM10 inh	proKLK7 act	proKLK7 act conf	EDANS-DABCYL int	others
O=C(CCCCl)Oc1ccc2cc(-c3ccc4ccccc4n3)c(=O)oc2c1	i	-149	i	-376	11	.	.
COc1cccc(Oc2c(C)oc3c(CN4CCCCC4)c(O)ccc3c2=O)c1	i	i	i	i	61*	61*	71*
Fc1cccc(-c2cncc(N3CCN(CCN4CCCC4)CC3)n2)c1	-22	-22	-16	-85	2	.	.
COc1ccc(S(=O)(=O)Nc2ccc3cn[nH]c3c2)cc1C	-2	4	-7	-1	-1	.	.
C[C@H](NC(=O)c1nc[nH]c1C(=O)N[C@@H](C)C(=O)OCc1ccccc1)C(=O)OCc1ccccc1	0	-1	2	4	0	.	.
Cc1ccc(/C=C/C(=O)c2ccc(O)cc2)cc1	-5	0	3	10	0	.	.
Cc1ccc(NC(=O)CSCC(=O)OCc2cc(=O)oc3cc(O)ccc23)c(C)c1	i	i	i	i	468*	288*	306*
CC[C@]12c3[nH]c4cc(-c5ccco5)ccc4c3CCN1C(=O)[C@@H](CC(=O)NCc1ccc(OC)c(OC)c1)C[C@@H]2C(=O)N1CCN(C(=O)C2CC2)CC1	-366	-106	-289	-383	122*	72*	84*
OCc1ccc(-c2cccc3nccn23)cc1	-353	-454	-274	i	16*	15*	14*
CSc1ccc(/C=C/C(=O)N2CCCN(C)CC2)cc1	-152	-103	-126	-302	17*	3	5.9*
N#Cc1c(-c2cccnc2)c2c([nH]c1=O)-c1ccccc1OC2	i	i	i	i	72*	66*	71*
Oc1ccc(C[C@@H]2CNCCN2CCC23CC4CC(CC(C4)C2)C3)cc1	-1	1	3	-2	1	.	.
OC1(Cc2ccccc2)CCN(c2ncnc3sccc23)CC1	5	1	4	4	.	.	.
Cc1cccc(C(=O)N=c2c(C#N)cc3c(=O)n4cccc(C)c4nc3n2Cc2ccco2)c1	i	i	i	i	27*	16*	1	EDANS interf=i
CCN(CC(=O)NCc1cccs1)C(=O)/C=C/c1cc(OC)ccc1OC	i	-359	i	i	67*	71*	71*
O=C(NCCN1CCOCC1)c1cc(-c2ccccc2Cl)nc2ccccc12	-9	0	-2	4	0	.	.
Cc1c(N/C(=N/S(=O)(=O)c2ccccc2)c2ccc(Cl)cc2)c(=O)n(-c2ccccc2)n1C	3	-2	2	-1	-1	.	.
O=C(COC(=O)c1ccccc1NCCO)NCCc1ccccc1	i	-434	i	i	19*	16*	22*
CCC(=O)Oc1ccc2c(c1)OC1(OC(C)=O)OC(C)CC1=C2C (stereo not drawn)	i	i	i	i	297*	610*	615*
CCOC(=O)C1CCN(c2cc3c(cc2NC(=O)c2ccccc2)n(C)c(=O)n3C)CC1	i	-10	-361	-39	20*	12	12*
CCOC(=O)[C@@]12CCCC3=C1N(CCC3)C(=O)[C@H]2CC(=O)NCCC(C)C	-1	-5	1	-4	0	.	.
CC(=O)Nc1c(OC(C)=O)ccc2c(C)cc(=O)oc12	i	i	i	i	175*	489*	515*
O=C(/C=C\c1ccccc1)Nc1nccs1	-2	2	-2	3	17*	5	2
CCn1c(=O)n2n(c1=O)[C@]1(C=C(C)C2)CN(Cc2ccc(OC)cc2OC)C(NC(=O)c2ccccc2)=N1	0	5	3	9	.	.	.
COc1ccccc1NC(=O)N(C)C[C@H]1OCc2cnnn2CCCC(=O)N([C@@H](C)CO)C[C@H]1C	-1	-6	2	-16	-1	.	.
CNC(=S)NNC(=O)c1sc(-c2cc(C)on2)nc1C	-139	-27	-96	-64	21*	34*	37*
CCOC(=O)C1CCN(CC(O)COc2ccc(C(C)(C)C)cc2)CC1 (stereo not drawn)	3	-1	0	1	0	.	.
CNC(=S)N/N=C/c1c(C(=O)OC)cnn1-c1ccc(Cl)cc1	-1	-1	2	-3	.	.	.
Cc1ccc2nc(NCC(N)=O)nc(-c3ccccc3)c2c1	i	-426	i	i	30*	22*	34*
